According to PubChem BioAssay AID1117319 (Southern Research Institute, 2015):
Where “and” joins values, the source holds several entries; their conditions need not be identical. Identical values can stand only once. Out of some 260,000 compounds screened, about 1,500 (0.58%) were called active. Not shown: some 5% with an inconclusive outcome.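 Rule for the calls: active = inhibition above a set limit at one or more doses, reproduced on every date tested; inconclusive = results disagree between test dates, or hit never tested in dose response; inactive = the rest.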 A selection follows. Results with a measured potency or affinity are listed apart.

Biological target: Virion infectivity factor (Human immunodeficiency virus type 1 group M subtype B (isolate BH10)) + Virion infectivity factor (Human immunodeficiency virus type 1 group M subtype B (isolate BRU/LAI)) + Virion infectivity factor (Human immunodeficiency virus type 1 group M subtype B (isolate PCV12)) + Virion infectivity factor (Human immunodeficiency virus type 1 group M subtype B (isolate HXB2)) + DNA dC->dU-editing enzyme APOBEC-3G (Homo sapiens) (UniProt P69720+P69721+P69722+P69723+Q9HC16)
Assay: inhibitors of Vif binding to APOBEC3G peptide, primary screen, biochemical, TR-FRET, GST-Vif 1-94, biotin-A3G peptide, dose response retest (AID 1117319);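 note: Vif residues 1-94 fused to GST binding biotinylated APOBEC3G peptide 110-148; 0% = full assay without inhibitor and 100% = GST in place of GST-Vif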
Conditions: hits give high values

inhibition, inactive:
COc1cc2[nH]c(=S)n(Cc3cccs3)c(=O)c2cc1OC -5.73%
Cc1cc(C)cc(OCC(=O)NN2C(=O)c3ccccc3C2=O)c1 2.37%
Cc1ccc(N(CC(=O)NC(C)(C)C)C(=O)CS(=O)CC(=O)Nc2ccc(F)cc2)cc1 (stereo not given) 10.4%
CCN(CC(=O)Nc1ccc(OC)cc1)C(=O)c1ccc2c(c1)NC(=O)C(C)S2 (stereo not given) 6.39%
COc1cccc(C(=O)N2CCN(C(=O)c3cccc4ccccc34)CC2)c1OC 1.56%
CSC1=N/C(=C\c2ccccc2)C(=O)N1C 4.78%
O=C(CN1C(=O)S/C(=C/c2ccccn2)C1=O)N1CCOCC1 2.37%
CCCCCn1c(=NC(=O)c2ccco2)c(C(=O)OCC)cc2c(=O)n3ccccc3nc21 4.41% and -0.06%
COc1cc(-c2nnc(NC(=O)CCS(=O)(=O)c3ccccc3)o2)cc(OC)c1OC 2.37%
CC1(C)CC(=O)C2=C(C1)N(Cc1ccco1)C(=O)NC2(C(F)(F)F)C(F)(F)F -1.11%
O=C1c2cccnc2C(=O)N1Cc1ccco1 7.44%
O=C1CNC(=S)N1Cc1ccc(F)cc1 5.9%
Cn1cccc1/C=C1\SC(=S)N(NC(=O)c2ccc(F)cc2)C1=O 14.3%
O=C(O)Cn1cc(/C=C2\SC(=O)N(c3ccccc3)C2=O)c2ccccc21 -7.51%
Cc1cc(/C=C2\SC(=S)N(Cc3ccco3)C2=O)c(C)n1-c1ccccc1 3.57%
O=C(O)Cn1cc(/C=C2/NC(=O)N(c3ccc(Cl)cc3)C2=O)c2ccccc21 -2.83%
Cc1cc(/C=C2/C(=O)NN(c3ccccc3)C2=O)c(C)n1-c1ccc(O)cc1 -5.99%
CNC(=O)C[C@H]1C(=O)N(C2CCCCC2)C[C@@H]1C 8.77%
COCCn1c(C)cc(/C=C(\C#N)C(=O)OCC(=O)N(C)c2c(N)n(Cc3ccccc3)c(=O)[nH]c2=O)c1C 10.7%
N#Cc1c(F)cccc1NCc1cccs1 -3.38%
Cc1nc(C)c(C(=O)C2=C(O)C(=O)N(CCCn3ccnc3)C2c2ccc(Cl)cc2)s1 (stereo not given) 0.13%
COc1ccc(-c2cc(C(=O)N3CCC3)c3ccccc3n2)cc1OC -14.9%
Cc1ccc(C(=O)O)c(C(=O)Nc2nc3ccccc3s2)c1 -4.97%
O=C(/C=C/c1cccs1)Nc1ccc(N2CCOCC2)c(S(=O)(=O)Nc2ccccc2Cl)c1 -5.05%
Cn1c(=O)n(C)c2cc(/C=C3/NC(=O)N(Cc4ccccc4)C3=O)ccc21 -1.59%
O=Cc1cccn1-c1ccc2ccccc2c1 -0.71%
O=C1Nc2ccccc2/C1=C\c1cccn1-c1ccc(OC(F)(F)F)cc1 5.25%
CC1=CC2=NC(=O)/C(=C\c3cccn3CCOc3cccc(C)c3)C(=N)N2O1 -1.97%
O=C1N/C(=C/c2cccn2-c2ccc(F)cc2)C(=O)N1Cc1ccccc1 6.05%
Cc1ccc(/C=C2/NC(=O)N(Cc3ccccc3)C2=O)s1 3.49%
COc1cccc(OCCn2cccc2/C=C2/C(=N)N3OC(C)=CC3=NC2=O)c1 1.07%
Cn1cccc1/C=C1\SC(=Nc2ccccc2)NC1=O -5.03%
O=C(COC(=O)c1ccccc1Sc1ccc(C(F)(F)F)cc1[N+](=O)[O-])NC(=O)NC1CCCC1 -2.59%
CCCN1C(=O)/C(=c2\sc3nc(=O)c(Cc4ccc(C)cc4)nn3c2=O)c2ccccc21 1.89%
CC1(C(=O)O)CCC(C(=O)NNC(=O)c2ccccc2O)C1(C)C (stereo not given) -0.63%
COc1cc(/C=C2\SC(=O)N(CCNC(=O)c3c(C)noc3C)C2=O)cc(OC)c1OC -5.96%
Cc1ccc(S(=O)(=O)N2CCOCC2)cc1NC(=O)COC(=O)c1ccc2c(c1)OCCO2 -7.03%
O=C1N/C(=C/c2cccn2-c2ccc(F)cc2)C(=O)N1Cc1ccccc1F 5.17%
O=C1N/C(=C/c2cccn2-c2ccccc2)C(=O)N1Cc1ccc(F)cc1 15.6%
COc1ccc(NC(=O)CN(C)C(=O)C2CC(=O)N(c3cccc4ccccc34)C2)cc1 (stereo not given) 2.19%
COc1cc(C2CC(=O)Nc3cc(C)c(C)cc32)cc(OC)c1OC (stereo not given) -9.63%
COc1cc2c(cc1OC)C(c1cccc(OC)c1OC)CC(=O)N2 (stereo not given) 2.22%
O=C(NCC(=O)N(c1ccc2c(c1)OCO2)C(C(=O)NC1CCCC1)c1ccncc1)c1ccco1 (stereo not given) 21.4%
CC(C)(C)NC(=O)C(c1ccncc1)N(C(=O)CNC(=O)c1ccco1)c1ccc(F)cc1 (stereo not given) 5.09%
COc1cccc(NC(=O)CN(C)C(=O)CCCc2nc3ccccc3c(=O)[nH]2)c1 4.69%
CCCCCOc1ccc(C2NC(=O)NC2=O)cc1 (stereo not given) 0.64%
CCN(c1ccc(OC)cc1)S(=O)(=O)c1nnc(NC(=O)COc2ccccc2)s1 6.53%
O=C(CN1C(=O)CCSc2ccccc21)Nc1ccc2c(c1)OCCO2 4.27%
COC(=O)c1ccc(COc2ccccc2/C=C(\C#N)C(=O)Nc2ccc(C)cc2)cc1 -4.01%
COC(=O)c1ccc(COc2ccccc2/C=C(\C#N)C(=O)Nc2c(C)cccc2C)cc1 -2.89%
COCCNC(=O)C1(C)Oc2ccccc2NC1=O (stereo not given) 1.83%
Cc1oc(-c2ccccc2F)nc1CS(=O)(=O)CC(=O)N1CCN(Cc2ccccc2)CC1 5.89%
CCOC(=O)CN(C(=O)CSc1nnc(COc2ccc(OC)cc2)n1C)c1ccccc1 0.19%
CCOc1ccc(-c2nnn(CC(=O)c3ccc4c(c3)OCCO4)n2)cc1 -11.1%
COc1ccc(-c2nnn(CC(=O)c3ccc4c(c3)OCCO4)n2)cc1OC 21.5%
CN(C)c1ccc(CNC(=O)C2CCN(S(=O)(=O)c3ccc4c(c3)oc(=O)n4C)CC2)cc1 -3.31%
CCC1=NNc2cccc3c(OC)ccc1c23 10.8%
COc1ccc2c3c(cccc13)OCC2=O 24.2%
COc1ccccc1NC(=O)c1nnn(Cc2ccccc2)c1NC(=O)C(F)(F)F 0.14%
CCn1cc(S(=O)(=O)Nc2nc3ccc(OC)cc3s2)cn1 -2.85%
Nc1ccccc1SCc1ccccc1 -5.9%
Cn1c(SCc2ccccc2)nccc1=O 1.19%
CCOC(=O)c1nnc2cc(-c3ccc(Br)cc3)nn2c1C 1.62%
COc1ccccc1OCCSc1nc(N)cc(N)n1 4.3%
COc1ccc2nc3ccccc3nc2c1NC(=O)c1ccc(Br)cc1 -5.53%
COc1ccc2nc3cccc(OC)c3nc2c1 15.1%
Cc1ccc(-n2nc(-c3ccco3)cc2C(=O)NCc2cccnc2)cc1 9.86%
CCOC(=O)c1cc(-c2ccco2)nn1-c1ccc(C)cc1 -3.18%
CN(C)C(=O)CSc1nnc([C@H](Cc2ccccc2)NC(=O)OC(C)(C)C)o1 -2.79%
O=S1(=O)N=C(Nc2ccc(N3CCOCC3)c(Cl)c2)c2ccccc21 12.7%
O=C(CCC(=O)c1cccs1)NCc1ccc(Cl)cc1 1.67%
CCCC(=O)C1=C(O)C(C(=O)OC)C(C)(C)CC1=Nc1ccc(N)cc1 (stereo not given) 0.65%
CCCC(=NCc1ccccc1)C1=C(O)C(C(=O)OC)C(C)(C)CC1=O (stereo not given) 3.41%
CCCC(=Nc1ccccc1)C1=C(O)C(C(=O)OC)C(C)(C)CC1=O (stereo not given) 26.8%
CCC(=NCc1ccccc1)C1=C(O)C(C(=O)OC)C(C)(C)CC1=O (stereo not given) 5.76%
O=S(=O)(NCCN1CCN(S(=O)(=O)c2ccccc2F)CC1)c1ccccc1F 1.35%
O=C1NC(=O)/C(=C\c2cn(CC(=O)N3CCOCC3)c3ccccc23)S1 -3.19%
O=C(COC(=O)/C=C/c1cc(Br)ccc1F)Nc1ccc2[nH]c(=O)[nH]c2c1 -2.89%
Cc1cccc(N2CC(C(=O)O)CC2=O)c1 (stereo not given) -2.42%
Cc1ccc(SCC(=O)Nc2nnc(-c3ccco3)o2)cc1 6.62%
CC(=O)Nc1ccc(N=Cc2c(O)c3ccccc3oc2=O)cc1 -14.5%
COc1ccc(-c2oc3ncnc(N)c3c2-c2ccccc2)cc1 -1.94%
Cc1ccc(-c2oc3ncnc(N)c3c2-c2ccc(C)cc2)cc1 -8.91%
Cc1c(NC(=O)COc2ccc(C(C)C)cc2)c(=O)n(-c2ccccc2)n1C -8.62%
CCCCCCC(O)(c1ccccc1)C(CN1CCOCC1)c1ccccc1 (stereo not given) 0.34%
Cc1noc(N)c1C(=O)Nc1ccc(F)c(Cl)c1 -9.43%
CCc1noc(C)c1C(=O)Nc1ccc(F)c(F)c1 -2.68%
Cc1nc2scc(-c3ccc(Cl)cc3)c2c(=O)o1 19.2%
CCOc1ccc(C(=O)COc2ccc(NC(C)=O)cc2)cc1 6.05%
CCOC(=O)C1=C(N)n2c(s/c(=C\c3ccncc3)c2=O)=C(C(=O)OCC)C1c1ccncc1 (stereo not given) -12.8%
CCOC(=O)C1=C(N)n2c(s/c(=C/c3ccccc3)c2=O)=C(C(=O)OCC)C1c1ccccc1 (stereo not given) -3.94%
CCOC(=O)C1=C(N)n2c(s/c(=C\c3cccs3)c2=O)=C(C(=O)OCC)C1c1cccs1 (stereo not given) -6.07% and -0.48%
CCOC(=O)C1=c2s/c(=C\c3ccncc3)c(=O)n2C(N)=C(C(=O)OC)C1c1ccncc1 (stereo not given) -6.47%
CCOC(=O)C1=C(C)NC(C)=C(C(=O)OCC)C1c1ccco1 22.4%
CCOC(=O)C1=c2s/c(=C\c3cccnc3)c(=O)n2C(N)=C(C(=O)OC)C1c1cccnc1 (stereo not given) -8.08%
